Data reported in PubChem BioAssay AID1220 (Sanford-Burnham Center for Chemical Genomics, 2008).
In all, about 190,000 compounds went through this assay and about 1,300 (0.68%) were called active. The sample holds actives, similar compounds and a random draw of the others, so the mix is not that of the screen. Unmarked numbers belong to inactive results. Cut-off read from the data, not from the text of the source: active = inhibition above about 50%; inactive = the rest.

target: Mannose-6-phosphate isomerase (Homo sapiens) (UniProt P34949); assay: MPI inhibition at elevated mannose 6-phosphate – biochemical, fluorescence intensity, high mannose 6-phosphate, primary screen (AID 1220); settings: recombinant PMI enzyme, coupled fluorescence intensity; at 20 µM; hits give high values
Sequence (P34949 whole entry, looked up): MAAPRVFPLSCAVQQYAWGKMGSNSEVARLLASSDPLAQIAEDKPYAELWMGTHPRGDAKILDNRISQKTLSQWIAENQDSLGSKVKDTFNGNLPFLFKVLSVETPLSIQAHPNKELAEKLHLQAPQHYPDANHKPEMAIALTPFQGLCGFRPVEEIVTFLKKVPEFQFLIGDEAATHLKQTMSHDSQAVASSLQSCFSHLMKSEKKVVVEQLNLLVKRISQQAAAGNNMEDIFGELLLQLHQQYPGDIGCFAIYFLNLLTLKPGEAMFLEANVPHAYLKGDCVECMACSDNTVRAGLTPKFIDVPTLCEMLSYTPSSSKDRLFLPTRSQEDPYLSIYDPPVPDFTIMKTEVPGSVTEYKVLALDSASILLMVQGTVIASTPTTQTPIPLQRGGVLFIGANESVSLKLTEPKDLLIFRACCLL

Row | Compound | inhibition
1 | O=S(=O)(Cc1ccccc1)NCC1CCCN(Cc2ccc3nonc3c2)C1 (configuration not stated) | 7.4%
2 | Cc1ccc2sc(N(CCCN(C)C)C(=O)c3ccc(Br)s3)nc2c1C | -10.3%
3 | O=[N+]([O-])c1ccc(Cl)cc1Sc1ccccn1 | 2.7%
4 | CCN(C(=O)COc1ccccc1[N+](=O)[O-])C1CCS(=O)(=O)C1 (configuration not stated) | -4%
5 | CC(C)Cn1nc(NC(=O)C2CCCO2)c2cc3ccccc3nc21 (configuration not stated) | 6.4%
6 | Cc1c2cnn(-c3ccccc3)c(=O)c2c(C)n1CCCC(=O)N1CCN(c2ncccn2)CC1 | -2.5%
7 | O=C(OCc1c(F)cccc1Cl)c1cnccn1 | 11.3%
8 | CCCCn1c(NS(=O)(=O)c2ccc(C)cc2)c(S(=O)(=O)c2ccccc2)c2nc3ccccc3nc21 | 54.9% (active)
9 | O=C(COc1cccc(C(F)(F)F)c1)N1CCN(c2ccccc2O)CC1 | -5.8%
10 | NC(=O)c1c(NC(=O)c2cc3ccccc3o2)sc2c1CCC2 | 2.2%
11 | Cc1cc(O)c(C=Nc2ccc(Cl)cn2)c(=O)o1 | -60.9%
12 | Cc1ccc(O)c(N=Cc2sc3ccccc3c2Cl)c1 | 19.3%
13 | CC1=C(C)C(=O)C(N2CCOCC2)=CC1=O | -17.5%
14 | CC(=O)N1c2ccccc2NC2=C(C(=O)CCC2)C1c1cccnc1 (configuration not stated) | 6.7%
15 | Cc1sc2cc3c(c(C(=O)c4ccccc4)[n+]2c1C)-c1cccc2cccc-3c12 | -1.5%
16 | CCOc1cc(NC(=S)Nc2cccc(OC)c2)c(OCC)cc1NC(=O)c1ccc(C)cc1 | 55.1% (active)
17 | CC(C)N1CCN(Cc2ccsc2)CC1CCO (configuration not stated) | 5.4%
18 | Cc1ccc2[nH]c(=O)c(CN(Cc3ccccc3Cl)C(=O)N3CCOCC3)cc2c1 | 8.8%
19 | CC(C)(C)NCc1cc2ccccc2[nH]c1=O | 6.8%
20 | CSc1nc(O)c(C2OC(=O)c3ccccc32)c(=O)[nH]1 (configuration not stated) | 8.9%
21 | CC1(C)CC2CC(C)(CN2CC(=O)C(C#N)c2ccccc2)C1 (configuration not stated) | -41%
22 | CCCn1cc(S(=O)(=O)CC(=O)Nc2ccc(OCC)cc2)c2ccccc21 | 17.3%
23 | O=C(O)Cc1ccc(NC(=O)c2cnccn2)cc1 | -9.7%
24 | CCOc1cc(N2CCOCC2)c(OCC)cc1NC(=O)Cc1ccccc1OC | 51.7% (active)
25 | Cn1c(CNc2nc3ccccc3n2C)nc2ccccc21 | 3.4%

Row | Compound | inhibition
26 | CO/N=C/CC(=O)c1cnc(-c2ccccc2)s1 | 57.6% (active)
27 | CCCN(Cc1cc2ccc(C)cc2[nH]c1=O)C(=O)c1ccccn1 | 11%
28 | O=C(CN1N=C(c2ccc(Cl)cc2)CCC1=O)NCc1cccs1 | 59.2% (active)
29 | CN(C)c1ccc2c(=O)[nH][nH]c(=O)c2c1 | 24.5%
30 | CN(c1ccccc1)S(=O)(=O)c1cccc(C(=O)OCC(=O)NCCCN2CCCC2=O)c1 | -7.4%
31 | Cc1ccc(N2C(N)=C(C#N)C(c3cccnc3)C3=C2CCCC3=O)cc1 (configuration not stated) | 47.7%
32 | COc1ccc(NC(=S)Nc2ccc3snnc3c2)cc1 | 54.2% (active)
33 | Cc1ccc(Cc2cnc(NC(=O)/C(C#N)=C/c3ccc(-c4ccccc4[N+](=O)[O-])o3)s2)cc1 | 30.3%
34 | Oc1[nH]c2ccccc2c1C=Nc1ccc2c(c1)OCO2 | 8.6%
35 | C=CCn1c(N)c(C(=O)Nc2ccc(C)c(C)c2)c2nc3ccccc3nc21 | 41.2%
36 | N#CC1=C(N)OC2=C(C(=O)CCC2)C12CCN(C(=O)OCc1ccccc1)CC2 | -6.7%
37 | CSc1nc2c(c(=O)n1C)SC(C)C2 (configuration not stated) | 4.1%
38 | [O-][n+]1ccc(C2CC2)cc1 | 7.7%
39 | O=C1S/C(=C/c2ccc(N3CCOCC3)o2)C(=O)N1Cc1ccc(F)cc1 | 45.3%
40 | COc1cccc(CNc2ccc(N3CCC(C)CC3)cc2)c1OC | 63.1% (active)
41 | CCN1C(=O)N(C)C2(c3ccccc3)N(C)C(=O)N(C)C12c1ccccc1 (configuration not stated) | 12.7%
42 | CCCCC(=O)Nc1cc2nn(-c3ccc(OC)cc3)nc2cc1C | 10.9%
43 | Cc1ccc(C)n1-c1cc(S(=O)(=O)N2CCOCC2)ccc1N1CCCC1 | 17%
44 | CC1CCN(c2ccc(/C=N\Nc3nncn3N)cc2[N+](=O)[O-])CC1 | 43.7%
45 | O=C(CCc1c[nH]c2ccccc12)NCC(=O)Nc1ccc(F)c(F)c1F | -1.9%
46 | O=C1C(c2ccncc2)=C(O)c2ccccc21 | -4.7%
47 | CCCCc1nnc(NC(=O)CSc2nc(=O)cc(N)n2-c2ccccc2)s1 | 0.8%
48 | COc1ccc(S(=O)(=O)N2CCCCC2)cc1NC(=S)Nc1cccc(Cl)c1C | 7.7%
49 | CN(C)S(=O)(=O)c1cccc(NC(=O)c2ccc(N3CCOCC3)c([N+](=O)[O-])c2)c1 | 8.9%
50 | COc1cc(/C=C(/NC(=O)c2ccccc2)C(=O)Nc2ccccc2)c([N+](=O)[O-])cc1OC | 27.2%

Row | Compound | inhibition
51 | O=C(C1CCCCN1S(=O)(=O)c1ccccc1)N1CCN(C(c2ccccc2)c2ccccc2)CC1 (configuration not stated) | 9.8%
52 | O=C(NCc1ccccn1)c1cccs1 | 4.7%
53 | Cc1nc2ccc(Nc3nc4cc(S(=O)(=O)N5CCOCC5)ccc4o3)cc2s1 | 61.9% (active)
54 | COc1cc2c(cc1O)CC[n+]1cc3c(OC)c(OC)ccc3cc1-2 | 39.9%
55 | Cc1c(C(=O)NCC2CCCO2)oc2ccc3c(c12)C(=O)CC(C)(C)O3 (configuration not stated) | 7.4%
56 | NNC(=O)c1cc2c(s1)CCCCCC2 | -2.3%
57 | COc1ccc(NC(=S)Nc2ncccc2C)c(OC)c1 | 10.1%
58 | COc1cc(NC(=O)NS(=O)(=O)c2ccc(C)cc2)cc(OC)c1 | 41%
59 | COc1cc(CN2CCC(C(=O)NC3CCCC3)CC2)cc(OC)c1O | 63.9% (active)
60 | CCn1c(SCC(=O)N/N=C/c2cc(OC)c(O)c(OC)c2)nc2ccccc21 | -11%
61 | Cc1cccc(C)c1NC(=S)/C(=C(\[O-])c1cccs1)[n+]1ccccc1 | 5.5%
62 | O=C(NCCN1CCN(c2ccccc2)CC1)C1(S(=O)(=O)c2ccc(Cl)cc2)CC1 | 18%
63 | Cc1[nH][nH]c(=O)c1C(c1c(C)[nH][nH]c1=O)c1cn(Cc2ccc(Cl)c(Cl)c2)c2ccccc12 | 58% (active)
64 | COCCN1CCCC(CNCc2cn(C)nc2-c2ccc(Oc3ccccc3)cc2)C1 (configuration not stated) | 10.6%
65 | CCn1c(SCC(=O)N/N=C/C=C\c2ccccc2[N+](=O)[O-])nc2ccccc21 | 6.4%
66 | Oc1cccc(/C=N/Nc2cccc3cccnc23)c1 | 20.3%
67 | CCCSc1nc2c3c(sc2c(=O)[nH]1)CC(C)(CC)OC3 (configuration not stated) | 4.6%
68 | CCN=c1scc(-c2ccco2)n1/N=C/c1ccc(OC)c(O)c1 | -17.3%
69 | O=S(=O)(c1ccccc1)c1nc(NCc2cccnc2)sc1Cl | -5.8%
70 | CN(C)CCCN(C(=O)CCc1ccccc1)c1nc2c(F)cccc2s1 | 4%
71 | O=C(Cc1c(F)cccc1Cl)N1CCOCC1 | -13.4%
72 | O=C(Oc1ccc(NC2=C(Cl)C(=O)c3ccccc3C2=O)cc1)c1ccc([N+](=O)[O-])cc1 | 32.9%
73 | C=CCn1c(COc2ccc(Cl)cc2)nnc1SCC(=O)NCC(=O)OCC | -3.6%
74 | c1ccc2c(c1)CCN(C1=Nc3cccc4cccc1c34)C2 | 60.2% (active)
75 | CN(C(=O)CSc1nnc(-c2ccc(F)cc2)c2ccccc12)C1CCS(=O)(=O)C1 (configuration not stated) | -14.8%

Row | Compound | inhibition
76 | O=C(Cn1cncn1)N/N=C/c1ccc(Cl)cc1 | -5%
77 | CCOC(=O)N1CCN(C2=Nc3cccc4cccc2c34)CC1 | 58.5% (active)
78 | O=C(NCC1CCCO1)C(=O)NCC(c1ccco1)N1CCN(c2ccccc2)CC1 (configuration not stated) | -4.7%
79 | COc1ccccc1Nc1ccc(N)cc1 | 23.2%
80 | Cn1ncc(N=Cc2c(O)ccc3ccccc23)c1C(=O)Nc1cccc(Cl)c1 | 64% (active)
81 | Cn1c(=O)n(Cc2ccc(Cl)cc2)c(=O)c2c1nc1n2CCN1Cc1ccco1 | 7.4%
82 | COc1cc(C2C(C#N)=C(N)Oc3cc(C)n(CCN4CCOCC4)c(=O)c32)cc(OC)c1OC (configuration not stated) | -11.7%
83 | Cc1ccc(N=Cc2ccc(O)cc2O)cc1F | 9.7%
84 | COCCCNC(=O)c1c(N)n(-c2ccc(S(N)(=O)=O)cc2)c2nc3ccccc3nc12 | 38.7%
85 | COc1ccc(/C=N/NC(=O)c2cccc(NC(C)=O)c2)c(C(=O)O)c1OC | -6.4%
86 | C#CCOCCOCCOCCNc1nc(N2CCN(C(=O)[C@H](CCC(=O)O)n3cc(C(N)Cc4ccc(O)cc4)nn3)CC2)nc(N2CCN(C(=O)[C@H](CCC(=O)O)n3cc(C(N)[C@H](C)CC)nn3)CC2)n1 (some centres not stated) | -33.1%
87 | Cc1ccnc(Nc2nc(-c3c(C)nc4sccn34)cs2)c1 | 19.1%
88 | Cc1ccc(NCc2nnc(SCC(=O)NCc3ccco3)n2CC2CCCO2)c(C)c1 (configuration not stated) | 8%
89 | CC(=O)Nc1cc(Cl)c(N=Cc2ccc(O)cc2O)cc1Cl | 63.3% (active)
90 | CC1(C)Cc2ccccc2/C(=C/C(=O)N2CCCCCC2)N1 | -22.6%
91 | Cn1c(=O)[nH]c(=O)c2c1nc(SCCN1CCOCC1)n2Cc1ccccc1 | 6.9%
92 | COc1ccccc1NC(=O)C1=C(C)NC(=O)NC1c1ccccc1[N+](=O)[O-] (configuration not stated) | 19.9%
93 | CCc1cc(C(=O)N2CCCC(CCC(=O)NCc3cccc(OC)c3)C2)no1 (configuration not stated) | -5.8%
94 | COc1ccccc1C(=O)NNC(=O)c1ccccc1F | -3.9%
95 | O=c1c(N2CCOCC2)nsnc1N1CCOCC1 | 53.3% (active)
96 | CCNc1nc(Cl)nc(NCCOc2ccc(C)cc2)n1 | 0.4%
97 | CCc1ccc(NC(=O)NCCN2CCc3ccccc3C2)cc1 | -6.5%
